Drawing on PubChem BioAssay (NCATS), this text covers efficacy, AC50 and outcome for 17 molecules.

A number with no mark means an inactive call. For some of these results: Potency and affinity values are given separately. Active and inactive are the calls of the source.

The conditions of assay [1]: Ebola virus entry assay, green fluorescence channel.
The conditions of assay [2]: Ebola virus entry assay, blue channel fluorescence.
The conditions of assay [3]: Ebola virus entry assay, green fluorescence channel. The source holds these as a separate data set.
For assay [4] the following is noted: Ebola virus entry assay, ratio channel readout.
The conditions of assay [5]: Ebola virus entry assay, blue channel fluorescence. The source holds these as a separate data set.
For assay [6] the following is noted: Ebola virus entry assay, ratio channel.
For assay [7] the following is noted: Ebola virus entry assay, reporter ratio channel; AC50: Channel type: primary unless noted; outcome: Channel type: primary unless noted.
For assay [8] the following is noted: Ebola virus entry assay, blue channel (ratio component).
Throughout, for efficacy: 0% is about no effect.

In the case of `O[C@@H](c1cc(C(F)(F)F)nc2c(C(F)(F)F)cccc12)[C@H]1CCCCN1`, in assay [1], the efficacy is -219%. Moreover, the concentration at half-maximal activity (AC50) is 7.94 µM (active) in assay [2]; 5.63 µM (active) in assay [4]; 1.58 µM (active) in assay [5]; 1.58 µM (active) in assay [6]; 1.58 µM (active) in assay [7]. Further, the call in assay [3] was inactive.
On to `CN1CCN(C(c2ccccc2)c2ccccc2)CC1`, for which the efficacy in assay [1] is 84.8%. The result in assay [2], in assay [3] and in assay [4] was inactive. Further, the half-maximal activity concentration (AC50) was 28.2 µM (active) in assay [5], 22.4 µM (active) in assay [6] and 22.4 µM (active) in assay [7].
With `CCN(CC)CCN1C(=O)CN=C(c2ccccc2F)c2cc(Cl)ccc21`, the efficacy in assay [1] was 47.1%. Moreover, the call in assay [2], in assay [3], in assay [4] and in assay [6] was inactive. In addition, the half-maximal activity concentration (AC50) in assay [5] is 35.5 µM (active); in assay [7] it was 39.8 µM (active).
As to `CNCC[C@H](Oc1cccc2ccccc12)c1cccs1`, in assay [1], the efficacy is -133%. Also, the AC50 is 11.2 µM (active) in assay [2], 6.31 µM (active) in assay [5], 3.55 µM (active) in assay [6] and 3.55 µM (active) in assay [7]. Also, the molecule was called inactive in assay [3] and in assay [4].
With `OCCN(CCO)c1nc(N2CCCCC2)c2nc(N(CCO)CCO)nc(N3CCCCC3)c2n1`, the efficacy in assay [1] was 489%. Also, the call in assay [2], in assay [4], in assay [5], in assay [6] and in assay [7] was inactive. Besides, in assay [3], the AC50 was 25.1 µM (active).
As for `CC[C@]1(O)C[C@H]2CN(CCc3c([nH]c4ccccc34)[C@@](C(=O)OC)(c3cc4c(cc3OC)N(C=O)[C@H]3[C@@](O)(C(=O)OC)[C@H](OC(C)=O)[C@]5(CC)C=CCN6CC[C@]43[C@@H]65)C2)C1`, the efficacy in assay [1] is 37.5%. Also, the molecule was classed as inactive in assay [2], in assay [3], in assay [4], in assay [6] and in assay [8]. Also, in assay [5], the AC50 was 0.282 µM (active). In addition, the outcome in assay [7] was “inactive [Channel type: confirmation]”.
Consider `COc1cc2c(c(OC)c1OC)-c1ccc(OC)c(=O)cc1[C@@H](NC(C)=O)CC2`, for which the efficacy in assay [1] is -81.3%. Moreover, the concentration at half-maximal activity (AC50) was 0.316 µM (active) in assay [2], 0.32 µM (active) in assay [4], 22.4 µM (active) in assay [5] and 0.316 µM (active) in assay [6]. Also, the molecule was classed as inactive in assay [3] and in assay [8]. Moreover, the outcome in assay [7] was “inactive [Channel type: confirmation]”.
As for `CCCN(CCc1cccs1)[C@H]1CCc2c(O)cccc2C1`, in assay [1], the efficacy is -47.6%. For the same molecule, the molecule was called inactive in assay [2], in assay [3] and in assay [4]. The AC50 in assay [5], in assay [6] and in assay [7] was 25.1 µM (active) throughout.
Turning to `O=C1c2c(O)ccc(O)c2C(=O)c2c(NCCNCCO)ccc(NCCNCCO)c21`, the efficacy in assay [1] was -106%. For the same molecule, the concentration at half-maximal activity (AC50) in assay [2] is 5.01 µM (active); in assay [5], 12.6 µM (active); in assay [6] it was 7.94 µM (active); in assay [7], 7.94 µM (active). The result in assay [3] and in assay [4] was inactive.
For `CCCNCC(O)COc1ccccc1C(=O)CCc1ccccc1` (centres undefined), the efficacy in assay [1] is 86.9%. The AC50 in assay [2] was 11.2 µM (active); in assay [4], 8.92 µM (active); in assay [5], 8.91 µM (active); in assay [6] it was 7.94 µM (active). The result in assay [3] and in assay [8] was inactive. Besides, the outcome in assay [7] was “inactive [Channel type: confirmation]”.
For `COC(=O)Nc1nc2ccc(C(=O)c3ccccc3)cc2[nH]1`, the efficacy in assay [1] was 81.3%. For the same molecule, the AC50 is 5.62 µM (active) in assay [2], 1.41 µM (active) in assay [5], 1.26 µM (active) in assay [6] and 1.26 µM (active) in assay [7]. Moreover, the molecule was classed as inactive in assay [3], in assay [4] and in assay [8].
In the case of `CCN(CC)CCNC(=O)c1c(C)[nH]c(/C=C2\C(=O)Nc3ccc(F)cc32)c1C`, the efficacy in assay [1] is -131%. The AC50 in assay [2] was 3.55 µM (active); in assay [4] it was 3.17 µM (active); in assay [5] it was 1 µM (active); in assay [6], 0.708 µM (active). Also, the result in assay [3] was inactive. The outcome in assay [7] is “inactive [Channel type: confirmation]”.
`CCC(COC(=O)c1cc(OC)c(OC)c(OC)c1)(c1ccccc1)N(C)C` (centres undefined): in assay [1], the efficacy is 72.4%. For the same molecule, the result in assay [2], in assay [3], in assay [4], in assay [5] and in assay [8] was inactive. Moreover, the AC50 in assay [6] and in assay [7] was 17.8 µM (active) each time.
Take `CO[C@]12CC[C@@]3(C[C@@H]1[C@](C)(O)C(C)(C)C)[C@@H]1Cc4ccc(O)c5c4[C@@]3(CCN1CC1CC1)[C@H]2O5`: the efficacy in assay [1] is -151%. For the same molecule, the outcome in assay [2], in assay [3] and in assay [4] was inactive. For the same molecule, the AC50 in assay [5] is 5.62 µM (active); in assay [6] it was 3.16 µM (active); in assay [7], 3.16 µM (active).
Consider `CN(C)CCCN1c2ccccc2Sc2ccc(Cl)cc21`, for which, in assay [1], the efficacy was -179%. In addition, the AC50 in assay [2] is 10 µM (active); in assay [5], 14.1 µM (active); in assay [6], 3.98 µM (active); in assay [7] it was 3.98 µM (active). Besides, the call in assay [3] and in assay [4] was inactive.
On to `Cc1c(O)cccc1C(=O)N[C@@H](CSc1ccccc1)[C@H](O)CN1C[C@H]2CCCC[C@H]2C[C@H]1C(=O)NC(C)(C)C`, for which, in assay [1], the efficacy was 83.4%. Moreover, the outcome in assay [2], in assay [3], in assay [4] and in assay [6] was inactive. For the same molecule, the AC50 in assay [5] and in assay [7] was 39.8 µM (active) in each case.
For the molecule `Fc1ccc([C@@H]2CCNC[C@H]2COc2ccc3c(c2)OCO3)cc1`, in assay [1], the efficacy was 101%. Besides, the half-maximal activity concentration (AC50) in assay [2] was 5.62 µM (active); in assay [4], 5.02 µM (active); in assay [5], 5.01 µM (active); in assay [6] it was 3.98 µM (active); in assay [7], 3.98 µM (active). Moreover, the call in assay [3] was inactive.

The AC50 is the midpoint of the concentration-response curve, whichever way the signal moves.
